Results filed as inconclusive are left out. Some structures have more than one record in an assay (separate samples or runs), and their calls can disagree. Activity calls are given as the source filed them. How the source made its calls, unless noted: active means hit-call score of the fitted dose curve at least 0.9, where 1 is the maximum; inconclusive means response in the unintended direction; inactive means score below 0.9.
Legend:
[1] = IUF_NPC5_oligodendrocyte_differentiation_120hr: Leibniz Research Institute for Environmental Medicine (IUF) 120-hour Oligodendrocyte Differentiation Assay (NPC5) (AID 2284304);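 further: primary human fetal neural progenitor spheres plated to migrate and differentiate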
Method in brief: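 Oligodendrocyte differentiation scored as O4-positive cells, found by CNN image analysis, as percent of Hoechst-stained nuclei in the migration area. Scoring followed 5 days of exposure of plated hNPC neurospheres differentiating in DMEM/F12 N2 medium at 37C, with compound refreshed at day 3.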

[2] = IUF_NPC2-5_cytotoxicity_72hr: Cytotoxicity Assessment at 72 hours in the Leibniz Research Institute for Environmental Medicine (IUF) Neural Progenitor Cell Migration and Differentiation Assay for Cytotoxicity (NPC2-5) (AID 2284306);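 further: LDH release into supernatant measured by resorufin fluorescence marking membrane damage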
Method in brief: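 Human fetal (GW 16-19) neural progenitor spheres, 0.3 mm, plated on poly-D-lysine/laminin in N2 differentiation medium and exposed from day 0 to 7 concentrations plus solvent control (DMSO ≤0.1%). LDH-dependent resazurin-to-resorufin fluorescence in supernatant at 72 h.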

[3] = IUF_NPC2-5_cell_number_120hr: Cell Number Assessment at 120 hours in the Leibniz Research Institute for Environmental Medicine (IUF) Neural Progenitor Cell Migration and Differentiation Assay (NPC2-5) (AID 2284308; active means hit-call score of the fitted dose curve at least 0.9, where 1 is the maximum; inactive means score below 0.9;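 further: count of Hoechst-stained nuclei in migration zone around plated human neural progenitor spheres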)
Method in brief: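 Counting of all Hoechst-stained nuclei in the migration area at 120 h, versus DMSO control. Primary hNPC spheres differentiated on poly-D-lysine/laminin in N2 medium at 37C, dosed from day 0 (7 concentrations, DMSO ≤0.1%), half-refed day 3.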

[4] = IUF_NPC2-5_viability_120hr: Viability Assessment at 120 hours in the Leibniz Research Institute for Environmental Medicine (IUF) Neural Progenitor Cell Migration and Differentiation Assay (NPC2-5) (AID 2284312; active means hit-call score of the fitted dose curve at least 0.9, where 1 is the maximum; inactive means score below 0.9)
Method in brief: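 Human fetal (GW 16-19) neural progenitor spheres of 0.3 mm were plated on poly-D-lysine/laminin in N2 differentiation medium and exposed from day 0 for 120 h, with half-medium refresh at day 3. Viability was read as alamar blue resazurin-to-resorufin fluorescence against DMSO.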

[5] = CCTE_Mundy_HCI_iCellGluta_NOG_NeuriteLength: CCTE's Neurite Outgrowth Assay in iCellGluta cells for Neurite Length, Mundy Lab (AID 2284318)
Method in brief: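 Automated high-content imaging of betaIII-tubulin (Alexa Fluor-488) and Hoechst-stained cells gave neurite length, normalized to the DMSO baseline.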

[6] = IUF_NPC1_cytotoxicity_72hr: Cytotoxicity Assessment at 72 hours in the Leibniz Research Institute for Environmental Medicine (IUF) Neural Progenitor Cell Proliferation Assay (NPC1) (AID 2284332);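 further: rising LDH signal means more cytotoxicity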
Method in brief: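 Human fetal neural progenitor spheres (0.3 mm) in EGF/FGF proliferation medium, 37C, exposed 72 h without renewal. LDH release in supernatant read by resorufin fluorescence; gain of signal scored relative to dynamic range.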

[7] = CCTE_Mundy_HCI_iCellGluta_NOG_NeuronCount: CCTE's Neurite Outgrowth Assay in iCellGluta cells for Neuron Count, Mundy Lab (AID 2284340);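 further: cells fixed about 48 h after compound addition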
Method in brief: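 Neuron count read by automated high-content imaging of Hoechst 33342 and betaIII-tubulin/Alexa Fluor-488 labelling in human iPSC glutamatergic neurons. Activity fitted relative to DMSO.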

[8] = CCTE_Mundy_HCI_iCellGluta_NOG_NeuriteCount: CCTE's Neurite Outgrowth Assay in iCellGluta cells for Neurite Count, Mundy Lab (AID 2284342);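 further: chemical exposure about 48 hours starting 2 hours after plating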
[9] = tested on: SERPINA7 (gene 6906); assay: CCTE_GLTED_hTBG: CCTE's human Thyroxine-binding Globulin (TBG) Inhibition Assay, Great Lakes Toxicology and Ecology Division (GLTED) Lab (AID 2284343);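 further: active chemicals lower fluorescence versus DMSO baseline by displacing probe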
Method in brief: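 Human TBG incubated 2 h with test chemical; displacement of ANSA probe read by fluorescence, 380 nm excitation/475 nm emission. Loss of signal relative to DMSO.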

[10] = tested on: IYD (gene 389434); assay: CCTE_GLTED_hIYD: CCTE's human Iodotyrosine Deiodinase (xIYD) Inhibition Assay, Great Lakes Toxicology and Ecology Division (GLTED) Lab (AID 2284317);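 further: cell-free human IYD enzyme made in baculovirus insect cells; iodide freed from monoiodotyrosine measured by cerium arsenite color change at 420 nm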
Method in brief: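 hIYD: baculovirus-expressed human IYD deiodinated monoiodotyrosine for 3 h with test chemical; free iodide was measured by Sandell-Kolthoff absorbance at 420 nm and normalized to MNT and DMSO/NaOH controls.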

[11] = CCTE_Deisenroth_5AR_NBTE_donor: CCTE's 5alpha-reductase NanoBRET Target Engagement Assay […], Deisenroth Lab (AID 2284319; active means hit-call score of the fitted dose curve at least 0.9, where 1 is the maximum; inactive means score below 0.9); details: actives raise or lower the signal
Method in brief: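 SRD5A2-NanoLuc, HEK293T, 20 h expression. Chemical 10 nM - 29.9 uM, 8 conc, duplicate; 3 h preincubation + 2 h testosterone tracer. Nano-Glo substrate plus extracellular NanoLuc inhibitor; donor lum 460 nm. DMSO baseline, bidirectional fit.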

[12] = CCTE_Deisenroth_5AR_NBTE_acceptor: CCTE's 5alpha-reductase NanoBRET Target Engagement Assay - Autofluorescence Screen, Deisenroth Lab (AID 2284321; active means hit-call score of the fitted dose curve at least 0.9, where 1 is the maximum; inactive means score below 0.9;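 further: compound fluorescence in the acceptor channel under 460 nm excitation flags autofluorescence artifacts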); details: actives raise or lower the signal
Method in brief: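 Acceptor-channel fluorescence flags artifacts, with excitation fixed at 460 nm. Nominal 100 uM chemical samples were read in triplicate runs, and signal changes were fitted in both directions relative to DMSO.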

[13] = tested on: SRD5A2 (gene 6716); assay: CCTE_Deisenroth_5AR_NBTE_ratio: CCTE's 5alpha-reductase NanoBRET Target Engagement Assay - Ratio, Deisenroth Lab (AID 2284322; active means hit-call score of the fitted dose curve at least 0.9, where 1 is the maximum; inactive means score below 0.9); details: actives raise or lower the signal
Method in brief: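 HEK293T transiently expressing SRD5A2-NanoLuc; cells exposed to chemical (8-point, 10 nM - 29.9 uM) for 5 h total, testosterone tracer added for final 2 h. NanoBRET acceptor/donor ratio (650/460 nm), bidirectional fit vs DMSO.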

[14] = TAMU_PeakParms_SingleDonor1434_Asystole: Texas A&M University (TAMU) 1.5-hr Human Induced Pluripotent Stem Cell (iPSC)-derived Cardiomyocytes Calcium (Ca+2) Flux Assay for Cardiotoxicity: Asystole (quiescence of beating) (AID 2284328)
Method in brief: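 Human iPSC-derived cardiomyocytes (donor 1434) were exposed to 0.2, 1, 10 and 100 uM compound in 0.5% DMSO for 90 min at 37C. Ca2+-dye fluorescence gave average peak frequency; POD is EC95, a 95% beat-rate drop versus DMSO.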

[15] = CCTE_Deisenroth_H295R-HTRF_384WELL_ESTRADIOL: CCTE's H295R-HTRF Assay Evaluation of Estradiol Concentration, Deisenroth Lab (AID 2284361; active means hit-call score of the fitted dose curve at least 0.9, where 1 is the maximum; inactive means score below 0.9); details: actives raise or lower the signal
Method in brief: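 H295R cells exposed 48 h to chemicals at 0.001 - 100 uM final (nine points, triplicate); estradiol in conditioned medium measured by HTRF immunoassay, fitted bidirectionally versus DMSO. Viability by CellTiter-Glo on same plates.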

With N#CN=C1SCCN1Cc1ccc(Cl)nc1 as the compound, how does the outcome [1] read?
The outcome was “inactive”.

And the outcome [2]?
The outcome was “inactive”.

What about the outcome [3] of the same compound?
The outcome was “inactive”.

And the outcome [4]?
Its outcome is “inactive”.

And the outcome [5]?
Its outcome is “inactive”.

What about the outcome [6] of the same compound?
The outcome was “inactive”.

What about the outcome [7] of the same compound?
Its outcome is “inactive”.

What about the outcome [8] of the same compound?
The outcome was “inactive”.

Which AC50 [9] does the source give for CCCCOCN(C(=O)CCl)c1c(CC)cccc1CC here?
Its AC50 is 19.1 µM (active).

For CC(C)Oc1cccc(NC(=O)c2ccccc2C(F)(F)F)c1, which outcome [10] is on record?
Its outcome is “inactive”.

And the AC50 [9]?
Its AC50 is 50 µM (active).

Which outcome [9] does the source give for Cn1c(-c2ccccc2)cc(-c2ccccc2)[n+]1C here?
Its outcome is “inactive”.

With CCCCC(O)(Cn1cncn1)c1ccc(Cl)cc1Cl (configuration not stated) as the compound, how does the AC50 [9] read?
The AC50 was 11.3 µM (active).

For CC1(C)C(C=C(Cl)Cl)C1C(=O)OC(C#N)c1cccc(Oc2ccccc2)c1 (configuration not stated), which outcome [1] is on record?
The outcome was “inactive”.

And the outcome [2]?
Its outcome is “inactive”.

And the outcome [3]?
Its outcome is “inactive”.

What about the outcome [4] of the same compound?
Its outcome is “inactive”.

What about the outcome [5] of the same compound?
The outcome was “inactive”.

And the outcome [6]?
The outcome was “inactive”.

What about the outcome [7] of the same compound?
The outcome was “inactive”.

Which results are given for CC1(C)CCC(=Cc2ccc(Cl)cc2)C1(O)Cn1cncn1 (configuration not stated)?
outcome [11]: inactive; outcome [12]: inactive; outcome [13]: inactive; AC50 [9]: 36.4 µM (active)

For CNC(=O)Oc1cccc2ccccc12, which outcome [2] is on record?
Its outcome is “inactive”.

What about the outcome [3] of the same compound?
The outcome was “inactive”.

What about the outcome [4] of the same compound?
The outcome was “inactive”.

What about the outcome [5] of the same compound?
The outcome was “inactive”.

What about the outcome [14] of the same compound?
The outcome was “inactive”.

And the outcome [6]?
Its outcome is “inactive”.

And the outcome [7]?
The outcome was “inactive”.

And the outcome [8]?
The outcome was “inactive”.

With CC(C)NC(=O)N1CC(=O)N(c2cc(Cl)cc(Cl)c2)C1=O as the compound, how does the outcome [10] read?
Its outcome is “inactive”.

With CCOP(=O)(OCC)Oc1nc(Cl)c(Cl)cc1Cl as the compound, how does the outcome [2] read?
Its outcome is “inactive”.

What about the outcome [3] of the same compound?
The outcome was “inactive”.

What about the outcome [4] of the same compound?
Its outcome is “inactive”.

And the outcome [6]?
Its outcome is “inactive”.

What about the AC50 [9] of the same compound?
The AC50 was 14.9 µM (active).

Which outcome [1] does the source give for CCSC(=O)N1CCCCCC1 here?
The outcome was “inactive”.

What about the outcome [2] of the same compound?
Its outcome is “inactive”.

What about the outcome [3] of the same compound?
Its outcome is “inactive”.

And the outcome [4]?
Its outcome is “inactive”.

What about the outcome [5] of the same compound?
The outcome was “inactive”.

What about the outcome [6] of the same compound?
Its outcome is “inactive”.

What about the outcome [7] of the same compound?
Its outcome is “inactive”.

What about the outcome [8] of the same compound?
The outcome was “inactive”.

And the outcome [15]?
Its outcome is “inactive”.

For O=C(Nc1ccccc1-c1ccc(Cl)cc1)c1cccnc1Cl, which outcome [1] is on record?
Its outcome is “inactive”.

And the outcome [2]?
The outcome was “inactive”.

And the outcome [3]?
Its outcome is “inactive”.

What about the outcome [4] of the same compound?
Its outcome is “inactive”.

What about the AC50 [5] of the same compound?
The AC50 was 23.7 µM (active).

And the outcome [5]?
The outcome was “inactive”.

And the outcome [6]?
The outcome was “inactive”.

What about the AC50 [7] of the same compound?
The AC50 was 50 µM (active).

What about the outcome [7] of the same compound?
The outcome was “inactive”.

What about the AC50 [8] of the same compound?
The AC50 was 38.3 µM (active).

And the outcome [8]?
Its outcome is “inactive”.

Which AC50 [10] does the source give for OC(c1ccc(Cl)cc1)(c1ccc(Cl)cc1)C(Cl)(Cl)Cl here?
The AC50 was 100 µM (active).

And the AC50 [9]?
Its AC50 is 5.3 µM (active).

For COC(=O)N(C(=O)N1CO[C@@]2(C(=O)OC)Cc3cc(Cl)ccc3C2=N1)c1ccc(OC(F)(F)F)cc1, which AC50 [1] is on record?
The AC50 was 1.99 µM (active).

What about the outcome [2] of the same compound?
The outcome was “inactive”.

And the outcome [3]?
Its outcome is “inactive”.

What about the outcome [4] of the same compound?
Its outcome is “inactive”.

What about the outcome [5] of the same compound?
The outcome was “inactive”.

What about the outcome [6] of the same compound?
The outcome was “inactive”.

What about the outcome [7] of the same compound?
Its outcome is “inactive”.

What about the outcome [8] of the same compound?
The outcome was “inactive”.

For CCN(CC)C(=O)C(C)Oc1cccc2ccccc12 (configuration not stated), which outcome [10] is on record?
The outcome was “inactive”.

For CCCN(CC)CC1COC2(CCC(C(C)(C)C)CC2)O1 (configuration not stated), which outcome [9] is on record?
Its outcome is “inactive”.

Which results are given for CC(C)(C)C(=O)C(Oc1ccc(Cl)cc1)n1cncn1 (configuration not stated)?
outcome [1]: inactive; outcome [2]: inactive; outcome [3]: inactive; outcome [4]: inactive; outcome [5]: inactive; outcome [6]: inactive; outcome [7]: inactive; outcome [8]: inactive; outcome [15]: inactive

Which outcome [11] does the source give for Cc1ccc(N=CN(C)C=Nc2ccc(C)cc2C)c(C)c1 here?
The outcome was “inactive”.

What about the outcome [12] of the same compound?
The outcome was “inactive”.

And the outcome [13]?
The outcome was “inactive”.

From PubChem BioAssay (EPA / NIEHS)
